Laboratory results: publication PMC4336329 (PLoS ONE, 2015)
Out of some 310,000 compounds screened, about 2,200 (0.71%) showed an effect of 50% or more. Effects have a minus sign here. This excerpt belongs to a sample that is enriched for strong results.

Target: human ether-à-go-go-related gene (hERG) potassium channel (human, UniProt Q12809)
Experiment: primary screen, population patch clamp on CHO cells stably expressing hERG; higher = less effect of the substance

Sequence of human ether-à-go-go-related gene (hERG) potassium channel (Q12809 whole entry, looked up): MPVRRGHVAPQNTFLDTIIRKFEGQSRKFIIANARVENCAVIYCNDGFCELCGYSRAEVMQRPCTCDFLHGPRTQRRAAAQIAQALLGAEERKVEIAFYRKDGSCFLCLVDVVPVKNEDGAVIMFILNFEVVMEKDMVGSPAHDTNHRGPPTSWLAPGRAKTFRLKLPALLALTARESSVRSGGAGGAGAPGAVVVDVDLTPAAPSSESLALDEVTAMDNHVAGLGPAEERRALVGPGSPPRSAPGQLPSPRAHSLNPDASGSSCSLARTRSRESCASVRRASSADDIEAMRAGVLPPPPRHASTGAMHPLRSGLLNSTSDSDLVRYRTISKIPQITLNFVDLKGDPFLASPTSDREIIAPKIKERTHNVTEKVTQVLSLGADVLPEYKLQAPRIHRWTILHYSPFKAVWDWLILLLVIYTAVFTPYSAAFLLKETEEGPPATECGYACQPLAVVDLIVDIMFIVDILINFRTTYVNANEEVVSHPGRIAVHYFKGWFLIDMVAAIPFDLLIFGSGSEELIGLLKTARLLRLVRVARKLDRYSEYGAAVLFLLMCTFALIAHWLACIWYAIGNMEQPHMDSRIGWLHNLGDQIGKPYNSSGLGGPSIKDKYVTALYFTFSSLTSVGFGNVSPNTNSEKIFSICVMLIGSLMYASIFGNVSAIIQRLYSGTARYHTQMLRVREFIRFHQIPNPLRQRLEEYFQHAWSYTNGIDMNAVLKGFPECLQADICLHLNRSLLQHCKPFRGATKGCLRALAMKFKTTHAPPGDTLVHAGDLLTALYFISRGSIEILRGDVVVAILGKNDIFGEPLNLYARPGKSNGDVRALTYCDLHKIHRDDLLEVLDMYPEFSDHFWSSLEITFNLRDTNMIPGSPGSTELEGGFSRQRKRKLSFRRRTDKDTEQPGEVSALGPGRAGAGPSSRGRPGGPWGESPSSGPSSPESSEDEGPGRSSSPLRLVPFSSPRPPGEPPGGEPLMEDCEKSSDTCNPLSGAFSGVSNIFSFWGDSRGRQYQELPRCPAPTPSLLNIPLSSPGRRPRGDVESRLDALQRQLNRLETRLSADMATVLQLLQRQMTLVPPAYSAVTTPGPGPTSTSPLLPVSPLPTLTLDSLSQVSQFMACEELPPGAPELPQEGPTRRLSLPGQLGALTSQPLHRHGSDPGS

Structure (SMILES) | hERG current change (%, negative = inhibition) at 1uM
Cc1ccsc1C(=O)C1CCCN(Cc2ccc(-n3cccn3)cc2)C1 (centres unmarked) | -3.18%
CCc1ccc(CN(C)C(=O)C2CCC(=O)N(CCc3ccc(OC)cc3)C2)nc1 (centres unmarked) | -57.9%
C=CCn1c(SCC(=O)NNC(=O)Nc2cccc(Cl)c2)nnc1-c1ccccc1 | 6.04%
O=C(CN1CCCCCC1)Nc1ccc(Br)cn1 | 3.88%
CCOc1ccc(NS(=O)(=O)c2ccc3ncsc3c2)cc1 | 12.1%
CCCCc1cc2c(s1)CCCC/C2=N/O | 2.41%
CCCc1ncc(CN2CCCCC2C(=O)Nc2ccc(Oc3ccccc3)nc2)cn1 (centres unmarked) | 12.1%
CCCC(=O)Nc1ccc(N2CCN(CC)CC2)c(Cl)c1.Cl | -17.9%
COc1ccccc1C(=O)N/C(=C/c1ccccc1)C(=O)NC(CCSC)C(=O)O (centres unmarked) | 12%
COc1nc2ccccc2c(=O)n1-c1ccc(C)cc1 | 7.4%
O=C1CCN(CCc2ccccc2)CCN1[C@H](CSc1ccc(Br)cc1)c1ccccc1 | -18.8%
C1CNCCN1.COc1cc(C(O)CO)ccc1O (centres unmarked) | 10%
CCOC(=O)C(C)Sc1nnc(Cn2c(=O)sc3ccccc32)n1-c1ccccc1 (centres unmarked) | 4.98%
Cc1cc(O)c(C(=O)/C=C/c2ccccc2O)c(=O)o1 | 8.29%
COC(=O)C1C(=O)NCC1c1ccc(C)cc1 (centres unmarked) | 11.9%
O=C(COC(=O)c1ccco1)NCC1CCCO1 (centres unmarked) | -0.29%
CCN(CC)CCN1c2ccccc2Sc2ccccc21.O=C(O)C(=O)O | -3.5%
CCOC(=O)C1(CCOc2ccccc2)CCN(Cc2ccc(C)o2)CC1 | -32.8%
NS(=O)(=O)c1ccc(CCNC(=O)Cc2ccc(S(=O)(=O)N3CCCC3)s2)cc1 | 14.9%
Cc1cc(N2CCN(S(=O)(=O)c3ccc(Cl)c(Cl)c3)CC2)c2ccccc2n1 | 4.58%
Cc1ccc(NC(=O)c2ccc3ccccc3n2)cc1S(=O)(=O)N1CCOCC1 | 14%
O=C(N/N=C/c1ccc(-c2cccc([N+](=O)[O-])c2)o1)[C@H]1C[C@@H]1c1ccccc1 | 3.49%

Structure (SMILES) | hERG current change (%, negative = inhibition) at 1uM
CCCCN(CCCC)CC(O)COc1ccccc1C(=O)Nc1ccccc1 (centres unmarked) | -55%
CCn1c(SCc2nc(CC(=O)Nc3ccccc3OC)no2)nnc1-c1cccs1 | -19.1%
OCC1(CCc2ccccc2)CCN(C/C=C/c2ccccc2)CC1 | -86.4%
CCOC(=O)C1(CCOc2ccccc2)CCN(Cc2cccc(OC)c2)CC1 | -24.4%
N/C(=N\OC(=O)CC1CCCCC1)c1cccc([N+](=O)[O-])c1 | 13.7%
Clc1ccc(SCCOCCN2CCCCCC2)cc1.O=C(O)C(=O)O | -20.6%
O=C(NC(=S)Nc1cccc2c(O)cccc12)c1cccc(Br)c1 | 8.92%
Cc1ccc(OCc2nnc(NC(=O)c3ccco3)s2)c(C)c1 | 17.8%
CN(C)CCNC(C(=O)Nc1cccc(C(F)(F)F)c1)c1ccccc1.O=C(O)C(=O)O (centres unmarked) | -14.6%
Cl.O=S(=O)(NC1CCN(Cc2ccccc2)CC1)c1ccc2ccccc2c1 | 4.69%
O=c1c2ccccc2cnn1Cc1nnc(-c2cccs2)o1 | 13.7%
CCCCn1nnc(NC(=O)Cc2ccc(Cl)cc2)n1 | -4.74%
OC(COc1ccc(F)cc1)CN1CCN(CC(O)COc2ccc(F)cc2)CC1 (centres unmarked) | -51.1%
Cc1ccc(OCCNC(=O)c2ccc(NC(=O)CC3SC(N4CCCC4)=NC3=O)cc2)cc1 (centres unmarked) | -6.94%
CCOCCCNC(=S)Nc1ccc2nc(N3CCCC3)cc(C)c2c1 | -74.8%
Cc1cccc(CN2CCN(CC(=O)NCCCN3CCN(c4ccc(F)cc4)CC3)C2=O)c1 | -54.5%
O=C(c1ccccc1)c1c[nH]c(C(=O)C(Cl)(Cl)Cl)c1 | 16%
Cn1c(=O)c2c(nc(SCCN3CCOCC3)n2Cc2ccccc2Cl)n(C)c1=O | -8.97%
Cc1cccc(CN2CCCC(C(=O)c3ccc4c(c3)OCO4)C2)n1 (centres unmarked) | -16.8%
CC(C)C[C@@H](COc1ccccc1)N1CCN(CC(C)C)CCC1=O | -21.2%
Cc1ccc(Cl)cc1NC(=O)N[C@@H](C)C(=O)O | 9.9%
CCOc1cc(C(=O)Nc2cccc3ncccc23)cc(OCC)c1OCC | -2.81%

Structure (SMILES) | hERG current change (%, negative = inhibition) at 1uM
CCCCn1c(N)c(N(CCOC)C(=O)c2ccc(-c3cccc(C(F)(F)F)c3)o2)c(=O)[nH]c1=O | 10.2%
O=C(c1ccc2c(c1)OCCO2)C1CCN(C(=O)c2ccc(F)cc2)CC1 | 4.28%
Cc1ccc(S(=O)(=O)N2CCN(C3CCN(Cc4ccccc4)CC3)CC2)cc1.O=C(O)C(=O)O | -75.3%
CCCS(=O)(=O)N1CCN(C(=O)COc2ccc(OC)cc2)CC1.O=C(O)C(=O)O | 11.7%
COc1ccccc1N1CCN(C(=O)C(OC(C)=O)c2ccccc2)CC1 (centres unmarked) | 11.8%
CN1CCN(CC(=O)Nc2ccc([N+](=O)[O-])cc2Br)CC1 | -55.8%
O=C(Nc1ccccc1N1CCOCC1)c1ccc([N+](=O)[O-])o1 | -1%
CC1CN(CCCOc2ccc([N+](=O)[O-])cc2)CC(C)O1.O=C(O)C(=O)O (centres unmarked) | -59.6%
CCOc1ccc(CN2CCN(Cc3cc4ccccc4o3)CC2CCO)cc1 (centres unmarked) | -82%
CCc1cc(=O)oc2cc(C)cc(OCC(=O)NCc3ccncc3)c12 | -8.01%
Cl.c1ccc(CNc2nc(NCc3ccccc3)c3ccccc3n2)cc1 | 16.8%
COc1ccccc1CC(=O)Nc1ccc([N+](=O)[O-])cc1OC | 8.75%
COc1ccc(Nc2nc(NCCCN3CCOCC3)nc(N)c2[N+](=O)[O-])cc1 | 3.71%
CN(C)CCCN(C(=O)C1COc2ccccc2O1)c1nc2ccc(F)cc2s1.Cl (centres unmarked) | -64.9%
COc1ccc(CN2CCN(c3ccccc3F)CC2)c(OC)c1 | -57.8%
c1ccc(C(c2nnnn2C2CCCCC2)N2CCc3ccccc3C2)nc1 (centres unmarked) | 7.86%
O=[N+]([O-])c1ccc(OCCCCN2CCCCC2)cc1 | -59.4%
Cc1cc2c(cc1S(=O)(=O)NC1CCCCC1C)OCC(=O)N2 (centres unmarked) | 5.01%
CCOC(=O)C1CCN(C(=O)Nc2ccc3snnc3c2)CC1 | 3.17%
C/C(=N\NC(=O)C1(C)CC1(Br)Br)c1cccc(NC(=O)c2ccc(C)o2)c1 (centres unmarked) | 11.8%
CCOC(=O)N1CCN(Cc2nc(N)nc(Nc3ccc(Cl)cc3)n2)CC1 | -22.7%
O=C(/C=C/c1ccccc1)NC(=S)Nc1ncccn1 | 14.1%

Structure (SMILES) | hERG current change (%, negative = inhibition) at 1uM
CN1CCN(C(=O)/C(=C\c2ccc3c(c2)OCO3)NC(=O)c2cccs2)CC1 | -75.6%
CNCCOc1nc(N2CCOCC2)nc(C)c1[N+](=O)[O-] | 10.1%
O=C1C=C(c2ccc(-c3ccccc3)cc2)C[C@@H](c2ccc(F)cc2)C1 | 6.09%
c1ccc(Cn2c(CNc3nc4ccccc4n3CCN3CCCCC3)nc3ccccc32)cc1 | -5.91%
Cc1ccc(S(=O)(=O)N2CCC(C(=O)N3CCC3)CC2)cc1 | 11.3%
O=C(CCN1CCCCC1)Nc1ccc(Cl)cc1C(=O)c1ccccc1 | -42.9%
Cc1ccc2c(CN3CCN(Cc4ccccc4)CC3)cc(=O)oc2c1 | -84%
CC(C1CC2CCC1C2)n1c(COc2ccccc2F)nnc1SCC(N)=O (centres unmarked) | -1.9%
Cc1ccc(N2CC(C(=O)Nc3ccccc3C(=O)NC3CCCCC3)CC2=O)cc1 (centres unmarked) | 5.42%
COC(=O)c1ccccc1NC(=O)CN1CCC(C)CC1 | -0.0967%
CC(C)(C)OC(=O)NCCCCCc1nnc(SCc2ccc(F)cc2)o1 | 3.71%
CCOCCCN(C)C1CCN(C(=O)c2oc3ccccc3c2NC(=O)Cc2ccc(F)cc2)CC1 | -85.2%
O=C(CC1CC2CCC1C2)NCCc1ccc(Cl)cc1 (centres unmarked) | -0.305%
COc1ccc(NS(=O)(=O)c2cccs2)cc1S(=O)(=O)N1CCOCC1 | 14.7%
CN1CCN(CC2(O)CCN(S(=O)(=O)c3ccc(Cl)cc3)CC2)CC1 | -9.27%
O=C(Nn1c(O)c(C=C2N=c3ccccc3=N2)sc1=S)c1ccccc1Cl | 0.388%
CCN(Cc1ccc(O)cc1)CC1CCCN(CCc2cccc(F)c2)C1 (centres unmarked) | -8.8%
NC1=Nc2cccc3cccc1c23 | 12.8%
Br.CCCCn1c(=N)n(CCOc2ccc(C)cc2)c2ccccc21 | -59.6%
COc1ccc(C(=O)C2CCCN(C/C=C/c3ccccc3OC)C2)c(OC)c1 (centres unmarked) | -78.6%
